The values that follow come from PubChem BioAssay AID488984 (The Scripps Research Institute Molecular Screening Center, 2010).

SMILES strings stand for the structures. Activity calls are given as the source filed them. No stated cut-off is given here; in the data, active means inhibition above about 55%; inactive means the rest.

This assay concerns SARS coronavirus 3C-like protease (3CLpro, nsp5). The assay can be described thus: blockers of SARS 3CLpro activity – biochemical, fluorescence, set 2, late-stage follow-up (AID 488984). The note with it: recombinant 3CLpro, fluorogenic peptide cleavage; at 100 µM; active compounds read high.
As for `CC(C)c1ccc(N(C(=O)Cc2c[nH]c3ccccc23)C(C(=O)NC(C)(C)C)c2ccsc2)cc1` (configuration not stated), the inhibition (in general, the drop in the measured response relative to a control, in per cent) is 7.61% (inactive). With `CC(C)(C)NC(=O)C(c1cccnc1)N(C(=O)c1ccc(C(F)(F)F)nc1)c1ccc(F)cc1` (configuration not stated) the figure was 10.5% (inactive). For `CC(C)(C)NC(=O)C(c1cccnc1)N(C(=O)c1ccco1)c1ccc(C(C)(C)C)cc1` (configuration not stated), the inhibition is 102% (active). To `CCC(=O)Nc1ccc(N(C(=O)Cn2nnc3ccccc32)C(C(=O)NC(C)(C)C)c2ccsc2)cc1` (configuration not stated) belongs 94.2% (active); to `CC(C)(C)NC(=O)C(c1cccnc1)N(C(=O)Cc1cccnc1)c1ccc(F)cc1` (configuration not stated), 5.7% (inactive); to `CC(C)c1ccc(N(C(=O)c2ccc(C#N)cc2)C(C(=O)NC(C)(C)C)c2cccnc2)cc1` (configuration not stated), -3.85% (inactive). To `CC(C)(C)NC(=O)C(c1ccsc1)N(C(=O)Cc1cccnc1)c1ccc(C(C)(C)C)cc1` (configuration not stated) belongs 37.4% (inactive); to `CC(C)(C)NC(=O)C(c1cccnc1)N(C(=O)Cc1cccc2ccccc12)c1ccc(F)cc1` (configuration not stated), -7.86% (inactive).

Consider `CCC(=O)Nc1ccc(N(C(=O)Cn2c(C)nc3ccccc32)C(C(=O)NC(C)(C)C)c2ccsc2)cc1` (configuration not stated), for which the inhibition is 0.52% (inactive). To `Cc1nccn1CC(=O)N(c1ccc(C(C)(C)C)cc1)C(C(=O)NC(C)(C)C)c1ccsc1` (configuration not stated) belongs 0.41% (inactive). With `CC(=O)Nc1ccc(N(C(=O)Cn2cnc3ccccc32)C(C(=O)NC(C)(C)C)c2ccsc2)cc1` (configuration not stated) the figure was 2.63% (inactive); with `CC(C)(C)NC(=O)C(c1cccnc1)N(C(=O)c1ccc(C#N)cc1)c1ccc(C(C)(C)C)cc1` (configuration not stated), -0.02% (inactive).
